A short description of test [1]: yeast TOR pathway RPL19A-GFP modulators, primary screen, cell-based, S. cerevisiae, multiplex flow cytometry (AID 1862; in the data active = percent of DMSO control GFP below about 86%;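 also: lower values mimic rapamycin by blocking the RPL19A rise seen in DMSO cells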). Particulars: S. cerevisiae RPL19A-GFP strain, flow cytometry fluorescence, 3 h; at 10 µM; stronger effect = lower value.
Test [2] can be described thus: modulators of MEP2-GFP levels in yeast, primary screen, S. cerevisiae, multiplex flow cytometry (AID 1867;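 active = GFP response, as percent of the DMSO control, above the screen-wide mean plus 3 SD, about 139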;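 also: median GFP channel fluorescence of barcode-gated MEP2-GFP cells measured by flow cytometry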). The following applies: S. cerevisiae MEP2-GFP strain, 3 h, at 10 µM, stronger effect = higher value, 100% means same as DMSO wells.
The nature of test [3]: modulators of CIT2-GFP expression in yeast, primary screen, S. cerevisiae, GFP fusion, multiplex flow cytometry (AID 1870;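 active = percent response above a set limit, the screen-wide mean plus 3 SD, cut at about 130% in these data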;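 also: barcoded CIT2-GFP strain pooled with four other GFP strains with rapamycin as positive control; median GFP fluorescence per well over plate mean of DMSO wells so 100% = DMSO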). The following applies: 3 h, at 10 µM, stronger effect = higher value. Background: A flow cytometer gives signals particle by particle.
Test [4] is described as follows: modulators of LAP4-GFP expression in yeast, primary screen, S. cerevisiae, multiplex flow cytometry (AID 1873;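 active = GFP signal, as percent of the solvent control, above the screen mean plus 3 SD, about 149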). Particulars: 3 h, at 10 µM, stronger effect = higher value.
The nature of test [5]: modulators of AGP1-GFP expression in yeast TOR pathway, primary screen, cell-based, multiplex flow cytometry, S. cerevisiae (AID 1887;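 active = GFP signal above the screen-wide mean plus 3 SD, that is over about 124.5% of the solvent control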;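 also: AGP1-GFP fusion strain of S. cerevisiae within a five-strain barcoded multiplex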). The following applies: 3 h, at 10 µM, stronger effect = higher value.
The nature of test [6]: inhibitors of CD8+ T cell-vesicle binding, pilot screen, LFA-1/ICAM-1 modulator project, MLPCN validation set, flow cytometry (AID 2523;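 active = response below a set limit, under 55% cells CD8-positive and vesicle-bound, and CD8 cells' 90th-percentile brightness under 279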;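 as to vesicle binding response: mean PE anti-B7-1 fluorescence of CD8+ cells relative to row control; 100% = QL9-loaded vesicles with DMSO vehicle in the same plate row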). The following applies: 2C mouse CD8+ T cells, at 7 µM, stronger effect = lower value; double positive events: measured here: CD8+/vesicle+ event percentage.
Test [7] concerns the target Integrin beta-1 (Homo sapiens) + Integrin alpha-4 (Homo sapiens) (UniProt P13612+P05556). Briefly: inhibition of HUTS-21 binding to VLA-4, pilot screen, VLA-4 allosteric modulator project, U937 cells, HUTS-21 mAb, flow cytometry, validation set (AID 2674;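 active = inhibition above 50%, about 3 SD of the validation set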;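 also: antibody binding induced by the VLA-4 ligand LDV present at three times its Kd; 0% = LDV ligand with antibody and no compound and 100% = antibody without LDV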). The following applies: HUTS-21 LIBS mAb binding, at 6.7 µM, stronger effect = higher value, binding induced by LDV ligand.
Test [8] can be described thus: superoxide lowering in aged yeast cells, pilot screen, validation compound set (AID 2706;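 active = superoxide response below 65% of plate, a cut near 3 SD across the whole screen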;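 also: yeast exposed to compound for one week at 30 degrees C before staining; 100% = mean of all compound wells on the same plate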). Particulars: S. cerevisiae aging, superoxide DHE fluorescence; at 10 µM; stronger effect = lower value.
The target in test [9] is Beta-adrenergic receptor kinase 1 (Homo sapiens) (UniProt P25098). The experiment in a line: GRK2 binders displacing RNA aptamer, biochemical, validation, human GRK2, bead flow cytometry (AID 488806;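 active = aptamer binding inhibition above 30%, about 3 SD of noise from non-fluorescent compounds; inactive = inhibition at or below 30%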). Particulars: bead-bound GRK2, FAM-aptamer displacement, at 10 µM, stronger effect = higher value.
Beta-adrenergic receptor kinase 1 (Homo sapiens), sequence (P25098 whole entry, looked up): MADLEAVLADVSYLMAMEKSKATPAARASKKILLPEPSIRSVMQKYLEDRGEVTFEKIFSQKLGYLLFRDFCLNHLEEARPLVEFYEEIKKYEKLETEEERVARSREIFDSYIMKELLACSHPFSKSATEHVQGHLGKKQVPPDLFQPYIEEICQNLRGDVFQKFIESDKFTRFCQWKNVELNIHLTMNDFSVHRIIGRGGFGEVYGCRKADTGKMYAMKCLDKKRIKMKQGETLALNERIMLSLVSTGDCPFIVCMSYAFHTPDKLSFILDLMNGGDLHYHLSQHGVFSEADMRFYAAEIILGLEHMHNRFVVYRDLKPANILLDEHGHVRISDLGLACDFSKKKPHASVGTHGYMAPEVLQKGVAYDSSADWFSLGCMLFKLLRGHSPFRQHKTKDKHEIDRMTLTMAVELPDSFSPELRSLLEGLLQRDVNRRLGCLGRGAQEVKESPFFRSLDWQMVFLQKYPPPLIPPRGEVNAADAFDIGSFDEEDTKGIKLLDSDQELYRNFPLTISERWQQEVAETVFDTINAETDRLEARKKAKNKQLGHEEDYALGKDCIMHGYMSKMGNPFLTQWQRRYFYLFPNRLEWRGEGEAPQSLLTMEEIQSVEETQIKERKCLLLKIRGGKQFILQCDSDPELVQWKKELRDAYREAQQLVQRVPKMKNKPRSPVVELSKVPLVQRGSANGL
Test [10] addresses Beta-2 adrenergic receptor (Homo sapiens) (UniProt P07550). The experiment in a line: beta2AR agonists driving receptor internalization, pilot screen, cell-based, FAP fluorogen, flow cytometry, validation set (AID 504459;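 active = percent response above 42, roughly 3 SD of non-fluorescent test compounds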;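 also: agonist-driven loss of surface beta2AR via internalization measured by FAP dye flow cytometry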). The following applies: Am2.2-beta2AR cells, FAP surface receptor flow cytometry; at 10 µM; stronger effect = higher value.
The target in test [11] is AP-2 complex subunit beta (Homo sapiens) (UniProt P63010). The experiment in a line: inhibitors of arrestin peptide binding to AP2, pilot screen, biochemical, validation set, GST-AP2 beads, flow cytometry (AID 504541).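 Also: AP2 carries R879A mutation and is captured from E. coli lysate; bead-bound FITC arrestin peptide fluorescence measuring arrestin peptide binding to AP2; 0% = DMSO wells and 100% = excess unlabeled arrestin peptide control.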 The following applies: FITC arrestin peptide, at 10 µM, stronger effect = higher value, AP2 beta2 appendage fragment, R879A mutant.
AP-2 complex subunit beta (Homo sapiens), sequence (P63010 whole entry, looked up, the tested form may be a part, one chain of several): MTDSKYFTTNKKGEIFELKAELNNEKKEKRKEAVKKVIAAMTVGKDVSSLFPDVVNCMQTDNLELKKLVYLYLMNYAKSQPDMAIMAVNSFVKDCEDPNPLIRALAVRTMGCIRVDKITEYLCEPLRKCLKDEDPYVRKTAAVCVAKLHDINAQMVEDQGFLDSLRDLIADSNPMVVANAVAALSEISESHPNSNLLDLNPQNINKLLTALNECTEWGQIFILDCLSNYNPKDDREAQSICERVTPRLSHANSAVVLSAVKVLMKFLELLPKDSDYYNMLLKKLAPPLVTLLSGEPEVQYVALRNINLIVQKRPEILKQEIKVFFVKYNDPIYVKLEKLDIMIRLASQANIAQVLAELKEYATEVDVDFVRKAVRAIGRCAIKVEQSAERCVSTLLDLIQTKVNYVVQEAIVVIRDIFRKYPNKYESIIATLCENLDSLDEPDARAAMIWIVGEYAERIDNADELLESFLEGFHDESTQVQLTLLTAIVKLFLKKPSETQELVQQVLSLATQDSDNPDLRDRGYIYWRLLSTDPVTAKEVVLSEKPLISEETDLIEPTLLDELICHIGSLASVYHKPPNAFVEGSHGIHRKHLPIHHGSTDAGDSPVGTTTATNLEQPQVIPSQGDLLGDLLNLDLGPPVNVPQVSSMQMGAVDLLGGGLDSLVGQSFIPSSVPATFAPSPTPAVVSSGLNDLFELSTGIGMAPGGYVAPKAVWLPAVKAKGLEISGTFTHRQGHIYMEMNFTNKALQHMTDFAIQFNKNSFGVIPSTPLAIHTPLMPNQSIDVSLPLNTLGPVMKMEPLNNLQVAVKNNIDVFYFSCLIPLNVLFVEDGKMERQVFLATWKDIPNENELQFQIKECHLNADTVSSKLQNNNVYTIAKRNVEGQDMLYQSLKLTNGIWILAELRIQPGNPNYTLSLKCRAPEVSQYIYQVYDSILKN
Test [12] is described as follows: yeast V-ATPase proton transport modulators, S. cerevisiae, pHLuorin, HTS validation (AID 504600; in the data active = response above about 15%;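 also: plate controls were DMSO for no effect and reference compound for full effect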). Particulars: S. cerevisiae pHLuorin cytosolic pH, at 10 µM, stronger effect = higher value.
Test [13] deals with anti-desmoglein-3 scFv antibody binding to human DSG3. The experiment in a line: inhibitors of anti-DSG3 scFv binding to DSG3, pilot screen, biochemical, validation compound set, bead-based, flow cytometry (AID 588368;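 active = binding below the plate cutoff, the plate median minus 3 SD, with a reading above zero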;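 also: signal is the median channel fluorescence of bead-bound GFP antibody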). The following applies: Protein G beads, DSG3-Fc, scFv-GFP binding, at 10 µM, stronger effect = lower value.
A short description of test [14]: inhibitors of fungal efflux pumps CDR1, CDR2, MDR1, pilot screen, validation compound set, multiplex, phenotypic (AID 588506;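 active = efflux inhibition above 0.42, the validation set average plus 4 SD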;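 also: Nile Red retained in cells so higher fluorescence means more efflux inhibition; 0 = negative control wells and 1 = enniatin B 25 µM full block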). The following applies: S. cerevisiae pump-expressing triplex, Nile Red efflux flow cytometry; at 10 µM; stronger effect = higher value; the pumps come from Candida albicans.
Test [15] addresses ATP-binding cassette sub-family B member 6 (Homo sapiens) (UniProt Q9NP58). The experiment in a line: ABCB6 transporter inhibitors, pilot screen, K562-ABCB6 cells, flow cytometry, validation set (AID 588550;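 active = inhibition above the screen-wide mean plus 3 SD, about 51%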;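 also: 0% = DMSO wells and 100% = benzethonium chloride 70 µM positive control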). Particulars: K562-ABCB6 porphyrin accumulation, 1 h, at 10 µM, stronger effect = higher value.
Test [16] is described as follows: promoters of myeloid differentiation in arrested cells, primary screen, cell-based, GFP/MAC1 double positive, flow cytometry, validation set (AID 588685;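 active = differentiation response of at least 50%, scaled between solvent and reference control, from cells with both markers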;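 also: compound exposure lasts four days before antibody staining and flow analysis; 0% = DMSO wells and 100% = 5 µM fulvestrant positive control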). The following applies: ER-HoxA9 marrow cells, stronger effect = higher value, normalized: vehicle 0, fulvestrant 100.

Results filed as inconclusive are left out. Calls of active or inactive are those of the source.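 The calls were made as follows, unless noted: active = inhibition above 54%, about 3 SD of non-fluorescent compounds; inactive = the rest.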

Integrin beta-1 (Homo sapiens) + Integrin alpha-4 (Homo sapiens), sequence (P05556 whole entry, looked up): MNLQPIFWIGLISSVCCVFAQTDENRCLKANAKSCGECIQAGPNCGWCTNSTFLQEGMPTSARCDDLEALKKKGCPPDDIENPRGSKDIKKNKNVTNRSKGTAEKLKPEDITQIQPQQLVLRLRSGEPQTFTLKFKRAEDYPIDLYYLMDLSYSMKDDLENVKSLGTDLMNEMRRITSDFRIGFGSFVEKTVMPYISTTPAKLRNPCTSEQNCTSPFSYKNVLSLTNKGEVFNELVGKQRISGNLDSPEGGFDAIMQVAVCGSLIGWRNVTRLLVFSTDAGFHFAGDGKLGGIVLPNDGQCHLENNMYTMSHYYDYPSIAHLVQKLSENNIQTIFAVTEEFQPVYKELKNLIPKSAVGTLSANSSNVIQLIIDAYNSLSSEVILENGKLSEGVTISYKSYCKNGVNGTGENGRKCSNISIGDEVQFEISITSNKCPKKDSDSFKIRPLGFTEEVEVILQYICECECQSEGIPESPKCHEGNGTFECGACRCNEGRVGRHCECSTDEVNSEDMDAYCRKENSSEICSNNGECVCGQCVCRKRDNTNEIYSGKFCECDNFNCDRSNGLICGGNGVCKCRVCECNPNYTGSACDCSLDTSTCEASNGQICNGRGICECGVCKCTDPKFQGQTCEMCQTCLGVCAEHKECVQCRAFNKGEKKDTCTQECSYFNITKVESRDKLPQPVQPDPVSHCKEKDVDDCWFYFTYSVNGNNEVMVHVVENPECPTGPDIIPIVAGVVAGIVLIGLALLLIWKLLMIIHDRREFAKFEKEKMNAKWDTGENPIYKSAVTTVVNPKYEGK
Integrin beta-1 (Homo sapiens) + Integrin alpha-4 (Homo sapiens), sequence (P13612 whole entry, looked up): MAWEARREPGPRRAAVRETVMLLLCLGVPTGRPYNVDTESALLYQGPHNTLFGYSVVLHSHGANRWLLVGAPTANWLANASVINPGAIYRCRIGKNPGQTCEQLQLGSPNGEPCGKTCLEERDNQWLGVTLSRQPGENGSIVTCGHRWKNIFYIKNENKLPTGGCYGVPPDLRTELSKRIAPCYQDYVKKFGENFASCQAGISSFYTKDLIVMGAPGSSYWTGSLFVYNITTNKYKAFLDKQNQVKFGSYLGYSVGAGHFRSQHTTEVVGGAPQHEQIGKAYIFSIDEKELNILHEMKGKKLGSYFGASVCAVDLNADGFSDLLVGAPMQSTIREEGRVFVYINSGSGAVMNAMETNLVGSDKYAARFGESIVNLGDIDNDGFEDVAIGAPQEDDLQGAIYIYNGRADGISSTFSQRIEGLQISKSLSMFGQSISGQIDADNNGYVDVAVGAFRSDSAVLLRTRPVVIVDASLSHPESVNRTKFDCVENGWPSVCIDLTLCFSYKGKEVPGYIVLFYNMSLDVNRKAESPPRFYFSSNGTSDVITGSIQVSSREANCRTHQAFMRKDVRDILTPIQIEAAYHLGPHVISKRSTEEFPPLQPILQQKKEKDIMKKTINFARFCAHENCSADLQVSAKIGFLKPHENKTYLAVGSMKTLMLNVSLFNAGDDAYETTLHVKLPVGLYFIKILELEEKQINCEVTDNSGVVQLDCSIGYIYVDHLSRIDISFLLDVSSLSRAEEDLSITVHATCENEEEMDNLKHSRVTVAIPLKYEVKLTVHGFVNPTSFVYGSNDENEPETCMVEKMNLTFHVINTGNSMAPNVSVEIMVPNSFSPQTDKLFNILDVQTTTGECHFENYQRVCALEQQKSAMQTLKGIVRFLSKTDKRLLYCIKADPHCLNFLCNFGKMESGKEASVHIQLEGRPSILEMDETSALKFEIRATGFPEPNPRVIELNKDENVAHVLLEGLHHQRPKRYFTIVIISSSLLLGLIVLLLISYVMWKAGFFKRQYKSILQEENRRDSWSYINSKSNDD
ATP-binding cassette sub-family B member 6 (Homo sapiens), sequence (Q9NP58 whole entry, looked up): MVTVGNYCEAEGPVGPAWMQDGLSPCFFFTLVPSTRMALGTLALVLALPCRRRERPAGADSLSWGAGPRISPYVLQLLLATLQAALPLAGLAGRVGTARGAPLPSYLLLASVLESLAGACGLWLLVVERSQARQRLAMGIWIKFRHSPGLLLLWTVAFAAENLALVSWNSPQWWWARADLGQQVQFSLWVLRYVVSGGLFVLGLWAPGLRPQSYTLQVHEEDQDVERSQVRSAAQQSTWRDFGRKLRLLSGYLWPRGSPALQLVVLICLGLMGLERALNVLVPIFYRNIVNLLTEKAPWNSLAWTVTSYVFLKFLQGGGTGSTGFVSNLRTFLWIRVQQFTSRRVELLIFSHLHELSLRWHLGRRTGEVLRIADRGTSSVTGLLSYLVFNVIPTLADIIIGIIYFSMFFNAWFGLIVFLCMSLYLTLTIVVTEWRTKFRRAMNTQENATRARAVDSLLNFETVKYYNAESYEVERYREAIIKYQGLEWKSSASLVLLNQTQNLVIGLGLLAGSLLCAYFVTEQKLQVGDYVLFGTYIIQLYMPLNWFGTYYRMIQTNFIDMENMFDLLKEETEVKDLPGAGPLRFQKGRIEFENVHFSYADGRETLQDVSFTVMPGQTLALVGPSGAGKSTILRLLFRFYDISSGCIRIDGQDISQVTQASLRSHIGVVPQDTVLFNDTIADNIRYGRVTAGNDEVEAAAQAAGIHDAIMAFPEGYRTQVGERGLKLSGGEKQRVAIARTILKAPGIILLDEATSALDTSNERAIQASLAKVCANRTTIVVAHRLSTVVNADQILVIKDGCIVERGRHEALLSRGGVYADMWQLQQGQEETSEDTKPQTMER
Beta-2 adrenergic receptor (Homo sapiens), sequence (P07550 whole entry, looked up): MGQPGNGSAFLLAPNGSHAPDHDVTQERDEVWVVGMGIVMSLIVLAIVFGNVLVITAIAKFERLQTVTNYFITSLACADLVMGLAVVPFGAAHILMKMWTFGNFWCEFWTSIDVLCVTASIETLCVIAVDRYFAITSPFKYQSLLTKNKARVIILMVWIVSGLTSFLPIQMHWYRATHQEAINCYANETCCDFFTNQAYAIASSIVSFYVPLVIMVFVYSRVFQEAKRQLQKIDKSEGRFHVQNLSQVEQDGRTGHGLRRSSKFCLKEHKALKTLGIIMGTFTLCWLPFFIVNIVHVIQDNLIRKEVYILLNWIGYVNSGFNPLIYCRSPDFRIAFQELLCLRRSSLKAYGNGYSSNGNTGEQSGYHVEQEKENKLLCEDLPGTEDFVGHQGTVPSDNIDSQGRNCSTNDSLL

`N/C(=N\OC(=O)CCCOc1ccc(Cl)cc1Cl)c1ccccn1`: the percent of DMSO control GFP in [1] is 103% (inactive). Also, the GFP response vs DMSO in test [2] is 110% (inactive); in [4] it was 107% (inactive). Besides, in [3], the percent response of DMSO control was 93.9% (inactive). Besides, the GFP response, % of DMSO in test [5] was 86.8% (inactive). Besides, the double positive events in test [6] was 59.3%. Besides, the vesicle binding response in [6] was 11.6% (inactive). Also, the inhibition is 9.71% (inactive) in test [7], -27.4% (inactive) in test [11] and 7% (inactive) in test [15]. The superoxide response (% of plate) in test [8] was 106% (inactive). Further, the aptamer binding inhibition in test [9] was 0% (inactive). Besides, the figures for the response in test [10] and in [12] were 2.49% (inactive) and -2.42% (inactive), respectively. In test [13], the binding (% of control) was 105% (inactive). Besides, the efflux inhibition (fraction of control) in test [14] was -0.12 (inactive). The differentiation response in test [16] is -5.68% (inactive).
As to `COc1ccc(C(=O)Nc2cccnc2)cc1C(=O)Nc1cccnc1`, the percent of DMSO control GFP in test [1] was 104% (inactive). The GFP response vs DMSO in test [2] and in test [4] was 107% (inactive) each time. In test [3], the percent response of DMSO control is 102% (inactive). The GFP response, % of DMSO in test [5] is 106% (inactive). This compound also yielded a double positive events in test [6] of 65%. Further, in test [6], the vesicle binding response is 191% (inactive). For the same compound, the inhibition in test [7] was -3.77% (inactive); in test [11], -14.1% (inactive); in test [15] it was 8% (inactive). In addition, in test [8], the superoxide response (% of plate) is 104% (inactive). Further, in [9], the aptamer binding inhibition is 2% (inactive). Moreover, the response in [10] was 9.93% (inactive); in test [12], 0.74% (inactive). For the same compound, the binding (% of control) in [13] was 99% (inactive). Also, in [14], the efflux inhibition (fraction of control) is -0.11 (inactive). In test [16], the differentiation response was 13% (inactive).
`O=C(c1cccnc1)N1N=C(C2CC2)CC1(O)C(F)(F)F` (stereo not given): the percent of DMSO control GFP in test [1] is 99.1% (inactive). The GFP response vs DMSO is 104% (inactive) in [2] and 115% (inactive) in [4]. Further, in test [3], the percent response of DMSO control was 93.9% (inactive). Further, the GFP response, % of DMSO in test [5] was 104% (inactive). Besides, the double positive events in [6] was determined as 60.4%. In addition, the vesicle binding response in [6] is 353% (inactive). Besides, the inhibition in test [7] is -7.25% (inactive); in test [11] it was 2.62% (inactive); in test [15], 10% (inactive). Moreover, in test [8], the superoxide response (% of plate) was 106% (inactive). Moreover, the aptamer binding inhibition in [9] is 2% (inactive). The response in test [10] was -5.28% (inactive); in test [12], -0.29% (inactive). The binding (% of control) in [13] is 101% (inactive). Also, the efflux inhibition (fraction of control) in test [14] was -0.1 (inactive). Further, the differentiation response in test [16] was -28% (inactive).
With `CC(C)(C)C(=O)Nc1cccc(OC(F)(F)C(F)Cl)c1` (stereo not given), the percent of DMSO control GFP in test [1] is 105% (inactive). Besides, the GFP response vs DMSO in test [2] is 106% (inactive); in [4], 107% (inactive). The percent response of DMSO control in test [3] was 105% (inactive). Further, the GFP response, % of DMSO in [5] was 113% (inactive). This compound also yielded a double positive events in test [6] of 66.2%. For the same compound, the vesicle binding response in [6] was 212% (inactive). Moreover, the inhibition in [7] was 25.3% (inactive); in test [11] it was 8.53% (inactive); in test [15], 5% (inactive). Further, the superoxide response (% of plate) in test [8] is 105% (inactive). The aptamer binding inhibition in [9] is 4% (inactive). Further, the response in test [10] is -32.2% (inactive); in test [12] it was 18.4% (active). In addition, the binding (% of control) in [13] is 99.5% (inactive). In addition, the efflux inhibition (fraction of control) in test [14] was -0.04 (inactive). Further, the differentiation response in test [16] was 11.8% (inactive).
Turning to `CC(C)CC(NC(=O)c1cccc(Cl)c1)C(=O)O` (stereo not given), in [1], the percent of DMSO control GFP is 94.6% (inactive). The GFP response vs DMSO was 102% (inactive) in [2] and 129% (inactive) in test [4]. Further, the percent response of DMSO control in test [3] is 94.8% (inactive). The GFP response, % of DMSO in test [5] was 101% (inactive). In test [6], this compound returned a double positive events of 60.5%. In test [6], the vesicle binding response was 207% (inactive). Besides, the inhibition in [7] was -7.25% (inactive); in [11] it was 14.1% (inactive); in [15], 2% (inactive). Further, in test [8], the superoxide response (% of plate) is 113% (inactive). In addition, the aptamer binding inhibition in test [9] was 0% (inactive). Besides, the response in test [10] was -14.8% (inactive); in test [12], 1.45% (inactive). For the same compound, the binding (% of control) in [13] was 98% (inactive). For the same compound, in [14], the efflux inhibition (fraction of control) is -0.13 (inactive). In addition, the differentiation response in [16] was -5.6% (inactive).

What is called inhibition is the relative decrease from the control value, in per cent.

The record behind these values is PubChem BioAssay.
